Assay results taken from ChEMBL document CHEMBL3988442, “University of Dundee, Small-Polar-MMV Screening Library” (2021).
“And” between values parts separate entries of the source, which are not always exact repeats. Equal values may be shown once. The whole screen tested about 34,000 compounds, of which about 290 (0.85%) showed an effect of 50% or more. What follows is part of a selection rich in strong results, with near analogues and random picks from the rest.

Tested on: Plasmodium falciparum
Assay: Plasmodium falciparum sporozoite viability assay
Assay type: functional, organism-based
Parameters: scale not given: in the data most compounds retested in dose-response had high values

Structure (SMILES) | Percent Effect (10 mM as filed; unlikely as a test dose) | Percent Effect
O=C(NCCc1ccccn1)Nc1cc(C(F)(F)F)c[nH]c1=O | – | 1.519%
CC(C)c1cc(NC(=O)c2ccc(NC3CC3)nc2)[nH]n1 | – | 15.54%
CCOCC1CN(C(=O)c2cscn2)Cc2cnn(CC3CC3)c21 (stereo not drawn) | – | 11.53%
COc1ccc(CC(=O)N2CCCC(n3cccn3)C2)cc1F (stereo not drawn) | – | 5.192%
CC(=O)N1CCC(CCc2ccnc(NC(=O)c3ccccn3)c2)CC1 | 74.38% and 72.77% and 65.08% | –
Cc1ccc(Nc2nccc(C3CCN(C(=O)CO)C3)n2)nc1 (stereo not drawn) | -6.369% and -30.39% and -30.26% | –
c1ccc(-c2noc([C@@H]3Cc4nc[nH]c4CN3)n2)cc1 | 8.153% and 22.58% | –
Cc1cc(C)n(C2CN(CCC(=O)NC3CCCCC3)C2)n1 | – | -0.4038%
COc1cccc(OCC2CCCN(C3CCN(C(C)=O)CC3)C2)c1 (stereo not drawn) | -11.14% and -12.8% and -12.12% | –
Cn1c(-c2cc3n(n2)CCCN(CC(=O)O)C3)nc2ccccc21 | 91.97% and 88.48% | –
CN(C)c1cccc(C(=O)NCC(O)c2cccs2)c1 (stereo not drawn) | 12.86% and 4.207% | –
Cn1c(C2CC2)nc2c1CCN(Cc1nc(-c3ccsc3)no1)C2 | 19.95% and 27.05% and 21.39% | –
COc1ccc(C(CO)NC(=O)Nc2cccc(F)c2)cc1 (stereo not drawn) | 72.06% and 80.87% | –
CCc1ccc(-c2cc(C(F)(F)F)nc(N3CCC(N)CC3)n2)cc1 | 67.54% and 55.39% | –
CN(C)c1ccc(C(=O)N2CCCN(Cc3cnn(C)c3)CC2)nn1 | – | -1.596%
COC1CN(C(=O)CC(C)C)CCC(=O)N(C)c2ccccc21 (stereo not drawn) | – | -36.78%
C1CCCN(CC2CCCN(Cc3noc(C4CC4)n3)C2)CC1 (stereo not drawn) | – | 3.026%
Cc1cccc(NC(=O)c2cnc(C3CCCNC3)cn2)n1 (stereo not drawn) | 4.473% and -18.26% and -18.86% | –
Cc1nccn1CCCC(=O)N1CCCC(c2noc(C(C)C)n2)C1 (stereo not drawn) | – | 1.926%
CN(Cc1cccs1)C(=O)Cn1cc(NC(=O)C(C)(C)C)cn1 | – | -1.695%
Cc1ncccc1NC(=O)[C@@H]1CCO[C@@H]2CCN(c3ccncn3)C[C@H]21 | – | 1.798%
CNS(=O)(=O)c1ccc(C(=O)N2CCCCC2c2ccc(C)cc2)o1 (stereo not drawn) | – | -0.2417%

Structure (SMILES) | Percent Effect (10 mM as filed; unlikely as a test dose) | Percent Effect
CC(C)NC(=O)C1CCN(c2nc3nc[nH]c(=O)c3s2)CC1 | – | 4.304%
COc1cccc(Nc2nc(C3CCNCC3)c3sc(C)c(C)n23)c1.Cl | 77.36% and 36.71% and 52.33% | –
Cc1nc(-c2c(C)noc2C)cc(C2CCN(S(=O)(=O)N(C)C)CC2)n1 | – | 10.55%
Cl.c1ccc(-c2cc(CNCCCC3CCOC3)c3nnnn3c2)cc1 (stereo not drawn) | – | -4.775%
CCc1ncnc2c1CCN(CCOC)CC2.O=C(O)C(F)(F)F | – | 8.757%
Cc1c(C)n2c(SCC(=O)N3CCCCCC3)nnc2[nH]c1=O | -20.75% and -26.48% | –
COc1ccc2cc(C3CN(C(=O)C4CCOCC4)CCO3)ccc2c1 (stereo not drawn) | 90.24% and 38% and 72.69% | –
Cn1cnc2cc(NC(=O)c3n[nH]c4c3CCC4)ccc21 | -48.98% and -33.08% | –
OC(COCc1ccc2c(c1)OCO2)CN1CC(n2cccn2)C1 (stereo not drawn) | – | 13.47%
CC1CN(c2ccccc2Cl)C(=O)CN1C(=O)c1c[nH]c(=O)c(Cl)c1 (stereo not drawn) | – | 1.644%
CC(Nc1nccc(CCC(F)(F)F)n1)c1nc(-c2ccncc2)no1 (stereo not drawn) | -11.17% and -18.73% | –
c1csc(-c2noc(CN3CCCC3Cn3cccn3)n2)c1 (stereo not drawn) | -21.92% and -8.385% and -5.28% | –
CC(C)c1ncc2c(n1)CN(Cc1nc(-c3ccoc3)no1)CC2 | 11.99% and 7.268% and 10.61% | –
Cc1cnn(CC2CCCCN2Cc2nc(N)c3ccccc3n2)c1 (stereo not drawn) | 41.2% and 50.14% and 52.23% | –
CC(C)C(=O)N(C)CC(=O)Nc1ccc(Br)cn1 | – | 14%
CC(C1CC1)N(C)C(=O)c1cnc(-c2ccc3c(c2)OCO3)s1 (stereo not drawn) | 53.72% and 75.58% and 50.81% | –
Cc1nc(C2CN(C)CCO2)cc(N2CCSCC2)n1 (stereo not drawn) | – | -0.8223%
CCOc1ncccc1NC(=O)Nc1c(C)nn(C(C)C)c1C | – | 2.999%
CN(C)c1ncccc1CNS(=O)(=O)c1ccc(F)cc1F | – | 5.626%
Cc1cc(CN2CCOC(Cn3nc(C)cc3C)C2)on1 (stereo not drawn) | – | 2.612%
NC(=O)CN1CCC2(CC1)CC(=O)c1ccc3ccccc3c1O2 | 14.56% and 23.77% and 28.36% | –
